# TPT1 inhibitor – blocks Candida albicans tRNA 2'-phosphotransferase | recombinant caTPT1, FP RNA substrate dephosphorylation | inhibition, % at 5 µM | 300,000 tested, 0.81% active | AID 1962;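 active = inhibition above the mean of all tested compounds plus 3 SD, set per screening campaign, cut at about 24% in these data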
# Rpn11 inh – Rpn11 (human) deubiquitinase inhibition; O00487; human 26S proteasome, Ub4-pepOG fluorescence polarization; 20S core pre-blocked with epoxomicin; 360,000 tested, 0.59% active; AID 588493; inhibition, % at 20 µM;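 active = inhibition at 20 µM, scaled to each plate's controls, above about 33%, limit read from the data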
# dFosB activator – mouse delta FosB homodimer activation; purified delta FosB, TAMRA-CDK5 oligo fluorescence polarization; percent of positive-control signal above neutral wells; activation, % at 25 µM; 340,000 tested, 0.99% active; AID 493131;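 active = mean activation above about 17%, with every replicate also reaching it, limit read from the data, passing the limit was not always enough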
# Target sequence (P13346 whole entry, looked up): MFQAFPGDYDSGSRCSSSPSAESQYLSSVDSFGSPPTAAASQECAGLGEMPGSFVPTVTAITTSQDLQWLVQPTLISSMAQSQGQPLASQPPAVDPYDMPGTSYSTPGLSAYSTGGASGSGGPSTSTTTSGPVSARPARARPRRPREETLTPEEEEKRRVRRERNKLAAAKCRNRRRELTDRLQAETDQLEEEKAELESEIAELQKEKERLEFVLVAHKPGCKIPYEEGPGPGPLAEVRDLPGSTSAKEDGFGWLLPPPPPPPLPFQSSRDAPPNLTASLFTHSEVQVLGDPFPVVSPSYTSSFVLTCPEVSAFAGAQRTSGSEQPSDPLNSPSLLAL
# EBNA-1 inh – blocks EBNA-1 binding to DNA; 300,000 tested, 0.34% active; EBNA-1 DNA binding, fluorescence polarization; AID 1950; inhibition, % at 14.8 µM; in the data active = inhibition above about 28%
# ZTA counter – counter-screen for EBNA-1 inhibitors: inhibitors of Epstein-Barr virus ZTA. P03206. inhibition, % at 11 µM. ZTA-DNA binding, fluorescence polarization. 320,000 tested, 0.15% active; in the data active = inhibition above about 33%
# Target sequence (P03206 whole entry, looked up): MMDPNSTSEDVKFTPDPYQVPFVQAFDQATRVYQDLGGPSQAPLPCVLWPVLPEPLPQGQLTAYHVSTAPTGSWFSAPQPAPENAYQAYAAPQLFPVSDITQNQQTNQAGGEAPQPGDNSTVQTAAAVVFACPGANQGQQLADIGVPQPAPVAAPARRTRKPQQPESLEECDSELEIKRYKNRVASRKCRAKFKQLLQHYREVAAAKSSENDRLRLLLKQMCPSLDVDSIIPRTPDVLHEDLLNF
# GRIN3A LBD mod – modulates the human NR3A ligand-binding domain; 340,000 tested, 2.5% active; Tm shift relative to glycine control, % at 25 µM; NR3A LBD differential scanning fluorimetry, Tm shift; 0% = protein alone, 100% = glycine-bound protein;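 active = melting temperature shift of at least 10% of the positive control shift, at one fixed dose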
# Numbers stand for hits; – = inactive; · = not tested or not shown; + = active, no number. Hits are enriched below; roughly 4.5% of the tested compounds scored in any of these assays.
SMILES,TPT1 inhibitor,Rpn11 inh,dFosB activator,EBNA-1 inh,ZTA counter,GRIN3A LBD mod
COc1ccc(OC)c(-c2csc(NC(=O)CSc3ccccc3)n2)c1,–,–,–,–,–,–
Nc1cccc2nsnc12,–,–,–,–,–,–
O=C(O)c1cccc2c1Cc1cc(Cl)ccc1-2,·,–,–,·,·,–
COc1ccc(OC)c2sc(N(CCN(C)C)C(=O)c3ccc4ccccc4c3)nc12,–,–,30,–,–,–
CCCOC(=O)c1ccc(Oc2cn[nH]c2-c2ccc(OCC)cc2O)cc1,–,–,–,–,–,15.9
O=C(NN1C(=O)/C(=C/c2cccc(O)c2)SC1=S)c1ccccc1O,–,–,–,–,–,23
O=C(Nc1nc2ccc3ccccc3c2s1)c1ccc(N2CCCCC2)c([N+](=O)[O-])c1,–,–,–,–,–,19
Cc1ccc(Nc2nc(-c3ccc(S(=O)(=O)N4CCOCC4)cc3)cs2)cc1Cl,–,–,–,31,–,26
O=C(CN1C(=O)c2ccccc2C1=O)N1CCN(C2c3ccccc3-c3ccccc32)CC1,–,–,–,–,–,–
O=C(Nc1ccc(-c2nc3cccnc3s2)cc1)c1ccco1,–,–,–,–,–,11.5
Nc1cc2nc3ccccc3oc-2cc1=O,–,54,–,–,–,–
COC/C=C/C1=CC2=CC(=O)C(C)(O)C(=O)C2=CO1 (stereo not given),–,·,·,–,–,·
CN(C(=O)c1ccc(NC(=O)C2CCCN(C(=O)OC(C)(C)C)C2)cc1)C1CCCCC1 (stereo not given),·,–,–,·,·,–
CN(C)CCNc1ccc(CO)c2oc3ccc(O)cc3c(=O)c12,·,–,26,·,·,–
O=C(CCc1nc(-c2ccccc2F)no1)NCCN1CCOCC1,–,–,–,–,–,14
CCOc1ccc(Nc2nc(N)c3ccccc3n2)cc1,·,–,–,·,·,27.6
O=C(COc1ccc(-c2ccccc2)cc1)N/N=C/c1cc(O)ccc1Br,–,–,–,–,–,20
CCNc1ncnc2c1cnn2C1CCCCO1 (stereo not given),·,–,–,·,·,–
COc1ccc(-c2csc(NC(=O)CSc3ccc(Br)cc3)n2)c(OC)c1,–,–,–,–,–,12.1
COc1cc([N+](=O)[O-])ccc1NC(=S)Nc1cc(C(=O)OC(C)C)cc(C(=O)OC(C)C)c1,–,–,–,–,–,11.9
O=C(Nc1ccc2c(c1)OCO2)c1ccc2c(c1)OCO2,–,–,–,–,–,–
Nc1cccc(C(=O)NCCNC(=O)c2cccc(N)c2)c1,–,–,–,–,–,–
COc1cccc(C(C(=O)NC2CCCC2)N(C(=O)c2ccco2)c2ccc(NC(C)=O)cc2)c1OC (stereo not given),–,–,–,–,–,–
COc1ccc(CNC(=O)CN2C(=O)COc3ccc(S(=O)(=O)N4CCC(C)CC4)cc32)cc1,–,–,–,–,–,45
COc1ccc(NC(=S)Nc2ccc(OCc3ccccc3)cc2)c(OC)c1,–,–,–,–,–,10
SMILES,TPT1 inhibitor,Rpn11 inh,dFosB activator,EBNA-1 inh,ZTA counter,GRIN3A LBD mod
CCCCCC(O)CCCC(=O)O (stereo not given),·,–,–,·,·,–
Cc1[nH]c2ccccc2c1C(=O)C(=O)NCc1ccco1,–,–,–,–,–,–
O=C(Nc1ccc(Cl)c(Cl)c1)c1ccc2c(c1)OCO2,–,–,–,–,–,36.8
C#Cc1ccc2c(c1)COc1c3ccccc3nn1-2,–,–,–,–,–,–
COc1ccc(C)cc1NC(=O)Cn1c(=O)oc2ccccc21,–,–,18.8,–,–,–
CC(C)[C@H](N)C(=O)NC[C@H]1CC[C@H](C(=O)N[C@@H](Cc2ccccc2)C(=O)O)CC1,–,–,–,–,–,–
O=c1c2ccccc2c(-c2ccc(O)cc2)nn1-c1cccc(C(F)(F)F)c1,–,–,–,–,–,24.9
COc1cc(NS(=O)(=O)c2ccc(F)cc2)c(C(=O)O)cc1OC,–,–,–,–,–,11.7
C[C@H](CO)N1C[C@H](C)[C@@H](CN(C)S(C)(=O)=O)Oc2c(NC(=O)Nc3ccccc3)cccc2C1=O,·,–,–,·,·,–
O=[N+]([O-])c1cccc(S(=O)(=O)Nc2ccc(-c3ccc(N4CCCC4)nn3)cc2)c1,–,–,–,–,–,31
O=C(O[C@H]1[C@H](Oc2ccccc2COC(=O)C2(O)C=CCCC2=O)O[C@H](CO)[C@@H](O)[C@@H]1O)c1ccccc1 (stereo not given in full),–,·,·,–,–,·
CCOC(=O)c1c(NC(=S)NC)sc2c1CC(C)(C)SC2,–,–,–,–,–,–
CCN(CC)CCn1c(-c2ccc(C)cc2)nc(=S)c2c1CC(C)(C)OC2,–,–,–,–,–,13.9
COc1cc(Nc2ccccc2Cl)c([N+](=O)[O-])nc1[N+](=O)[O-],–,–,–,–,–,11.0
O=C(NCCN1CCCCCC1)C1CCCN1S(=O)(=O)c1cccc2nsnc12 (stereo not given),–,–,–,–,–,–
COc1ccc(Cn2c(SCc3cc(C)ccc3C)nc3cc(OC)c(OC)cc3c2=N)cc1,–,–,40.4,–,–,–
Fc1ccc(N/N=C/c2ccncc2)c(F)c1,–,–,–,–,–,22.6
S=C(Nc1ccc(N2CCOCC2)cc1)Nc1ccc2snnc2c1,–,–,–,–,–,–
COc1ccc2[nH]cc(CCNC(=O)Cc3c(F)cccc3Cl)c2c1,–,–,–,–,–,–
CC(C)(C)C(=O)C(C(c1ccccc1)N1CCOCC1)N1CCOCC1 (stereo not given),·,–,–,·,·,–
Cc1cccc(NC(=O)NNC(=O)c2ccc3ccccc3c2)c1,·,–,–,·,·,–
O=C(O)c1ccc2c(=O)n3c(nc2c1)/C(=C/c1ccccc1OC(F)F)CC3,–,–,–,–,–,–
COCCNc1nc(NCc2ccc(C(C)C)cc2)c2sccc2n1,·,–,·,·,·,·
CCc1ccc(/C=C2\SC(=S)N(CCCC(=O)Nc3ccccn3)C2=O)cc1,–,–,–,–,–,–
CCC(=O)N1CCc2cc(Br)cc(S(=O)(=O)CC(=O)OC)c21,–,–,–,–,–,14
O=C(Nc1ccc2c(c1)OCO2)N1CCN(S(=O)(=O)c2ccc(Cl)cc2)CC1,–,–,–,–,–,–
COc1ccc(C(=O)Nc2ccc(OC)c([N+](=O)[O-])c2)cc1Br,–,–,–,–,–,30
CCc1ccc(OCCNC(=O)c2ccco2)cc1,–,–,–,–,–,–
COc1cc2c(cc1OC)CN(S(=O)(=O)c1ccccc1F)CC2,–,–,–,–,–,–
O=C(Nc1nc(-c2cccs2)cs1)c1cccc(S(=O)(=O)N2CCCCC2)c1,–,–,–,–,–,10

# Compound activity from PubChem.
